# Assay results from PubChem BioAssay (NCI).
# About 79,000 compounds went through this panel and 15% of them were active in at least one assay; those are over-represented in the sample as a whole. Unmarked numbers belong to inactive results. Calls of active or inactive are those of the source. No stated cut-off is given here; in the data, active means growth inhibition above about 70%; inactive means the rest.
# How the values were obtained:
# [1] = NCI Yeast Anticancer Drug Screen. Data for the rad50 strain (AID 155);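 further: 0% = growth of vehicle-only cultures of the same strain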; conditions: S. cerevisiae rad50 strain growth inhibition, active compounds read high; at 50.0 µM unless noted
# Outline: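 Vehicle-treated cultures provide the reference for the growth inhibition reported for compound-exposed, repair-deficient yeast.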
# [2] = NCI Yeast Anticancer Drug Screen. Data for the mec2-1 strain (AID 157); conditions: S. cerevisiae mec2-1 strain, active compounds read high; at 50.0 µM unless noted
# Outline: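 Compounds were applied to mec2-1 yeast cells. Their growth was then compared with that of vehicle-treated cultures to give growth inhibition.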
# [3] = NCI Yeast Anticancer Drug Screen. Data for the sgs1 mgt1 strain (AID 161);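 further: 0% = growth of cultures given vehicle only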; conditions: S. cerevisiae sgs1 mgt1 strain, active compounds read high; at 50.0 µM unless noted
# Outline: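 Percent growth inhibition was derived by comparing compound-exposed mutant yeast with vehicle-exposed cultures. The strain carries alterations in DNA damage repair.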
# [4] = NCI Yeast Anticancer Drug Screen. Data for the cln2 rad14 strain (AID 165);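 further: 0% = growth equal to vehicle treated cultures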; conditions: S. cerevisiae cln2 rad14 strain, active compounds read high; at 50.0 µM unless noted
# Outline: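 Strain: cln2 rad14 yeast, altered in cell cycle control and DNA damage repair. Read-out: growth inhibition vs vehicle.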
# [5] = NCI Yeast Anticancer Drug Screen. Data for the bub3 strain (AID 167); conditions: S. cerevisiae bub3 mutant strain, active compounds read high; at 50.0 µM unless noted
# Outline: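 Mutant yeast screening strain plus compound; vehicle-treated cultures serve as the 0% inhibition reference.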
# [6] = NCI Yeast Anticancer Drug Screen. Data for the mlh1 rad18 strain (AID 175); conditions: S. cerevisiae mlh1 rad18 strain growth inhibition, active compounds read high; at 50.0 µM unless noted
# Outline: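 A repair-deficient yeast strain is exposed to test compound, and growth is scored relative to vehicle-treated controls.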
Structure (SMILES),growth inhibition [1],growth inhibition [2],growth inhibition [3],growth inhibition [4],growth inhibition [5],growth inhibition [6]
O=C(CNC(=O)C(Cc1ccccc1)N1C(=O)c2ccccc2C1=O)Nc1ccccc1 (stereo not given),34.4%,-1.55%,46.3%,5%,17.4%,6.55%
O=C(NCCO)c1c(O)c2ccccc2[nH]c1=O,2.8%,0.2%,-6.05%,12.9%,6.55%,2.9%
CC(C)CCCC(C)C1CCC2C3CC4OC45CC(O)CCC5(C)C3CCC12C (stereo not given),42.4%,18.1%,47.7%,7.3%,-1.1%,29.4%
COc1cc(/C=C/C(=O)c2sc(Nc3ccccc3)nc2C)ccc1O,27.8%,2.8%,13.2%,0.85%,19%,28%
O=C(c1ccccc1)C1(c2ccccc2)OC1(C(=O)c1ccccc1)c1ccccc1 (stereo not given),15.4%,-4.75%,7.5%,-7.65%,-3.3%,4.2%
N#CC1=C(N)OC(C2CC2)=C(C#N)C1c1ccco1 (stereo not given),-9.75%,-14.1%,-11.1%,4.45%,-24.8%,-11.9%
CC1CN(CCO)CCN1Cc1ccccc1 (stereo not given),-12.6%,-12.3%,-16.6%,-5.1%,-12.6%,-5.8%
Cc1nc2ncnc(N)c2[nH]1,3.55%,-11%,-12.5%,-28.7%,11.2%,-5.95%
Cc1cc(C)c([N+](=O)[O-])cc1N,20.9%,15.1%,26.6%,13.5%,22.8%,19.6%
O=C1c2cc(Cc3ccccc3)c(=O)c(Cc3ccccc3)cc2C(=O)c2cc(Cc3ccccc3)c(=O)c(Cc3ccccc3)cc21,23%,-11.3%,-11.3%,-26%,-6.35%,20.3%
CC1CC(=O)CC(C)(C)N1 (stereo not given),-9.4%,-9%,3.2%,-2.4%,5.85%,-7.25%
COC(=O)CCc1ccco1,10.6%,-10%,3.4%,2.5%,6.95%,12.7%
CCN(CC)CCN(C(=O)C(C)(C)C)c1ccccc1N,-30.8%,-27.9%,-17.1%,-18.6%,-19.1%,-4%
Oc1ccc(-c2c3ccccc3c(-c3ccc(O)cc3)c3ccccc23)cc1,-0.85%,-9.6%,-31.6%,-7.2%,-9.15%,1.15%
Cc1cc(C(=O)O)cc(C)c1N(C)C=O,-0.8%,6.25%,3.15%,2.35%,-1.05%,4.45%
O=C(O)Cn1c(=O)[nH]c(=O)c2[nH]cnc21,4.6%,-26.4%,-0.3%,13.8%,-9.2%,-12%
O=c1[nH]c(=O)n(C2OC(CO)C(O)C2Br)cc1Br (stereo not given),-2.25%,-3.3%,-6.8%,-7.6%,0.65%,23.9%
CCc1cccc(CC)c1NC(=S)N/C=C(\C#N)S(=O)(=O)c1ccc(C)cc1,-4.8%,-10.6%,17.4%,-15.4%,-5.5%,-20.5%
CC(O)COC(C)C (stereo not given),8.55%,-5.7%,17.7%,2.85%,-1.85%,19.8%
C1CCC2=NCCCN2CC1,-13.8%,-23%,10.6%,-4.8%,11.8%,-1%

Structure (SMILES),growth inhibition [1],growth inhibition [2],growth inhibition [3],growth inhibition [4],growth inhibition [5],growth inhibition [6]
CC1=C2CC(C)(C)/C=C\C(=O)/C(C)=C\C3=C[C@H](C)C[C@]3(O2)C1=O,60.8%,71.2% (active),72.8% (active),40.4%,64.4%,79.8% (active)
O=[N+]([O-])c1ccc(Sc2ncnc3c2ncn3C2OC(CO)C(O)C2O)c2nonc12 (stereo not given),3.05%,-12.4%,-2.4%,16.1%,-2.95%,33.2%
CCCCc1cc(C(=O)OC/C(C)=N/NC(N)=O)c2ccccc2n1,-6.7%,25.8%,18.9%,-27.6%,35.8%,9.45%
CC[N+]1(CC)CC[N+]2(CC1)CC[N+]1(CC[N+](CC)(CC)CC1)CC2,-16.9%,-3.4%,12.1%,-26.6%,1.7%,2.7%
S=c1c(-c2ccccc2)cnc2sccn12,40.9%,29.8%,8.3%,-22.6%,19.8%,18.4%
COc1ccc2c(c1)c(CC(=O)O)c(C)n2Cc1ccccc1,-13.7%,-16%,-13.7%,-14.8%,17.4%,-7.65%
COc1ccc(C(=O)CN2CCN(c3ccccc3)CC2)cc1,14.7%,-7.05%,17.1%,-52.6%,23%,5.35%
CC1CC1C(N)C1CC1C (stereo not given),10.3%,3.15%,-1.95%,23.9%,10.8%,8.3%
O=C1OC(/C=C/c2ccccc2)=NC/1=C\c1ccc2c(c1)OCO2,-4.95%,18.9%,-16.4%,-21.1%,-1.85%,-19.8%
CCOCC(Br)C(OCC)OCC (stereo not given),19.2%,-6.65%,8.15%,20.9%,0.45%,26.1%
CN(N=O)C(=O)NCCn1cnc2c(=O)[nH]cnc21,-6.55%,14.4%,-5.35%,-56.8%,1.2%,-11.8%
CCSC(=O)C(F)(F)F,-9.95%,-47.9%,-51.4%,-1.2%,-18.1%,-25.6%
NC(C(=O)O)c1ccc(CBr)cc1 (stereo not given),9.5%,-12.3%,-10.2%,4.25%,-1.6%,-64.5%
CCCCCCCCCOCC(=O)O,34.4%,5.55%,7.5%,3.15%,2.3%,6.4%
O=C1c2sc(-c3ccc(Cl)cc3)cc2-n2cccc21,9.3%,15.4%,2.15%,2.5%,-9.2%,26.2%
O=P1(NC23CC4CC(CC(C4)C2)C3)OC(CCl)=NC1c1ccc(C2N=C(CCl)OP2(=O)NC23CC4CC(CC(C4)C2)C3)cc1 (stereo not given),-56.6%,-32.7%,-34.3%,-12.8%,-35.1%,-57.2%
COc1cc(Nc2nc3ccc(C(F)(F)F)cc3nc2C(=O)O)cc(OC)c1OC,15.8%,20.3%,29.9%,48.7%,24.8%,10.3%
C=C(CC(O)(C(F)(F)F)C(F)(F)F)CC(O)(C(F)(F)F)C(F)(F)F,64.8%,94.5% (active),63.9%,65.6%,95% (active),95% (active)
CCOC(=O)C1SC(=Nc2ccccc2)N=C1C (stereo not given),11.3%,-11.7%,28.1%,-4.15%,-19.6%,-4.5%
Cc1cc(=O)oc2nn(CCO)c(C)c12,-35.3%,-17.6%,-10.1%,-41.9%,-10.6%,-13.7%
